Assay results as given in PubChem BioAssay (EPA / NIEHS).
Records with an inconclusive call do not appear. Calls of active or inactive are those of the source. The calls were made as follows: active = hit-call score of the fitted dose curve at least 0.9, where 1 is the maximum; inconclusive = response in the unintended direction; inactive = score below 0.9.

assay: ACEA_ER_AUC_viability: ACEA Biosciences xCELLigence Real-Time Cell Analysis on Estrogen Receptor Agonism for Viability (AID 2283782);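 also: hit means loss of impedance signal meaning reduced cell growth or viability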
In short: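 Viability endpoint: reduced impedance area under the curve relative to DMSO, recorded by real-time electrode sensing over ~80 h of continuous exposure. Duplicate plates of T47D in hormone-depleted medium; eight concentrations, 1:4 dilutions, 100 uM maximum.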

Question: For C=CC(=O)OCC(F)(F)C(F)(F)C(F)(F)C(F)(F)C(F)(F)C(F)(F)C(F)(F)F, which outcome is on record?
Answer: inactive

Question: Which outcome does the source give for CCc1ccc(C(c2ccc(CC)cc2)C(Cl)Cl)cc1 here?
Answer: inactive

Question: With CCCCCC=O as the compound, how does the outcome read?
Answer: inactive

Question: With CO[Si](OC)(c1ccccc1)c1ccccc1 as the compound, how does the AC50 read?
Answer: 79.9 µM (active)

Question: For O=C(O)C(F)(F)C(F)(F)C(F)(F)C(F)(F)C(F)(F)C(F)(F)C(F)(F)C(F)(F)C(F)(F)C(F)(F)C(F)(F)C(F)(F)C(F)(F)F, which AC50 is on record?
Answer: 2.91 µM (active)

Question: For C=CC(F)(F)C(F)(F)C(F)(F)C(F)(F)C(F)(F)C(F)(F)C(F)(F)C(F)(F)C=C, which outcome is on record?
Answer: inactive

Question: For C=C(C)C(=O)OCC(F)(F)C(F)(F)C(F)(F)C(F)(F)C(F)(F)C(F)(F)C(F)(F)F, which outcome is on record?
Answer: inactive

Question: Which outcome does the source give for FC(F)(F)C(F)(F)C(F)(F)C(F)(F)C(F)(F)C(F)(F)CCS here?
Answer: inactive

Question: For OCC(F)(F)C(F)(F)C(F)(F)C(F)F, which outcome is on record?
Answer: inactive

Question: Which outcome does the source give for O=C(O)C(F)(F)C(F)(F)C(F)F here?
Answer: inactive

Question: With Cc1ccc(S(=O)(=O)NCl)cc1 as the compound, how does the outcome read?
Answer: inactive

Question: Which AC50 does the source give for c1ccc(-c2ccccc2-c2ccccc2)cc1 here?
Answer: 78.7 µM (active)

Question: For O=C(O)C(F)(OC(F)(F)C(F)(OC(F)(F)C(F)(OC(F)(F)C(F)(F)C(F)(F)F)C(F)(F)F)C(F)(F)F)C(F)(F)F (stereo unspecified), which outcome is on record?
Answer: inactive

Question: With O=C(O)C(F)(F)C(F)(F)C(F)(F)C(F)(F)C(F)(F)C(F)(F)C(F)(F)C(F)(F)C(F)(F)C(F)(F)C(F)(F)C(F)(F)F as the compound, how does the AC50 read?
Answer: 19.3 µM (active)

Question: For CCCCCCCOC(=O)c1ccccc1C(=O)OCCCCCCC, which outcome is on record?
Answer: inactive

Question: Which outcome does the source give for CC(C)(C)C(=O)CC(=O)C(F)(F)C(F)(F)C(F)(F)F here?
Answer: inactive
